In the library only some 7.8% were active in any assay of this set; here they are far more common.
Tau fil binding: tau filament binding; P10636; recombinant tau filaments, thioflavin S fluorescence, 15 h; filaments grown with octadecylsulfate alongside compound; Potency, µM (series often up to 57.1 µM); 71,000 tested, 2% active; AID 596;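 also: actives lower thioflavin S fluorescence by blocking filaments or displacing dye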
Target sequence (P10636 whole entry, looked up): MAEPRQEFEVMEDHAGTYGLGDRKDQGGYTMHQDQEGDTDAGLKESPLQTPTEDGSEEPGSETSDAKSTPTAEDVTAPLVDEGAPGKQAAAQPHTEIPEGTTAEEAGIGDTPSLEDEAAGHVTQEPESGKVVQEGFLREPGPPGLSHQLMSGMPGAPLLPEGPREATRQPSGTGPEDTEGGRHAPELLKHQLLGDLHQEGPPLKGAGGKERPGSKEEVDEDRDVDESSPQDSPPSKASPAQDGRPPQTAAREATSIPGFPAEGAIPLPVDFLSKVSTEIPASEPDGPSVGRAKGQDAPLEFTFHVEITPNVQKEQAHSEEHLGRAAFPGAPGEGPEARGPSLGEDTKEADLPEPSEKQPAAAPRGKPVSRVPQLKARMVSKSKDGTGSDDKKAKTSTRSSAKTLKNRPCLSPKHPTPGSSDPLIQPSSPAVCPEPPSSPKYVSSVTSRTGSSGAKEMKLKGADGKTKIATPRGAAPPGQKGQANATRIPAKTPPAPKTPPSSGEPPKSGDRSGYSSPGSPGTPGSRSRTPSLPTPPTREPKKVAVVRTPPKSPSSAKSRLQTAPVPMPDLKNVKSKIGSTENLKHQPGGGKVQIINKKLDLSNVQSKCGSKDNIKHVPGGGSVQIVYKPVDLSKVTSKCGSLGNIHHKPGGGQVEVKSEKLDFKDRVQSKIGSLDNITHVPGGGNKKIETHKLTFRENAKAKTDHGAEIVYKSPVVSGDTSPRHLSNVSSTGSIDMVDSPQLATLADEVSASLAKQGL
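Thioflavine S fluorescence (ex 450, em 510 nm) reports filaments formed from 1 uM human tau plus 30 uM ODS over 15 h at 37 C (10 mM HEPES pH 7.4, 100 mM NaCl, 5 mM DTT); compounds displacing dye or blocking filaments lower signal.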
HEK293 cAMP ctrl: counter-screen for TSHR agonists: cAMP increase in parental HEK293 | parental HEK293 CNG cAMP sensor, membrane potential fluorescence | Potency, µM (titrated, usually from 57.1 µM), actives largely listed as activators | 73,000 tested, 2.5% active | AID 938; also: nearly all actives have a fitted effect of over 55% in size
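Parental HEK 293 cells stably expressing a cAMP-gated CNG channel were loaded with membrane potential dye containing 100 uM RO 20-1724 for 60 min. Compound added for 30 min; depolarization read as fluorescence intensity at 590 nm.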
Bst PK mod: pyruvate kinase (B. stearothermophilus) modulation; purified pyruvate kinase, luminescence ATP production; ribose 5-phosphate activator present at AC10; Potency, µM; 51,000 tested, 1.2% active; in the data active = potency below about 11 µM; inconclusive = mostly about 12 µM to 25 µM;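 the screen sought inhibitors and activators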
TSHR ag: agonists of human thyroid stimulating hormone receptor. HEK293-CNG-TSHR cells (CNG channel as cAMP sensor), membrane potential dye, cAMP. AID 926. 73,000 tested, 0.48% active. Potency, µM (titrated, usually from 57.1 µM), usual class: activators. P16473; active = well fitted activation curve with a large enough effect in the main read-out, with a control signal flat, not every such curve was filed as active; inconclusive = small, poorly fitted or top-dose-only effect, or a change in a side signal; inactive = no such curve, though single readings can be large or run the other way; reference of the percent scale not stated here;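 also: the control signal comes from parental cells without the receptor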
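cAMP rise detected as CNG-channel membrane depolarization by fluorescent dye (emission 590 nm), 30 min after compound, following 60 min dye loading containing 100 uM RO 20-1724 at room temperature. Cells: TSHR/CNG HEK 293, with parental CNG HEK 293 as control.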
15-hLO inh: blocks human 15-lipoxygenase activity; 74,000 tested, 1.4% active; purified 15hLO-1, xylenol orange hydroperoxide absorbance; AID 887; Potency, µM (titrated, usually from 57.1 µM), most hits filed as inhibitors; also: nearly all actives have a fitted effect of over 55% in size
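Compounds were preincubated 15 min at room temperature with 40 nM purified human enzyme (25 mM Hepes pH 7.5, 0.01% Triton X-100); 50 uM arachidonic acid reacted 6 min. Fe-xylenol orange detection, 30 min, absorbance ratio 573/405 nm.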
FLuc inh: blocks Photinus pyralis firefly luciferase activity; P08659; purified firefly luciferase, luminescence, 8 min; Potency, µM (doses to about 57.1 µM), actives largely listed as inhibitors; 72,000 tested, 2.2% active; AID 411; also: nearly all actives have a fitted effect of over 40% in size
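Luminescence read-out after 8 min at room temperature; enzyme reaction used luciferin plus 10 uM ATP (linear range) in imidazole buffer pH 7.2 with KCl, MgCl2, Tween 20 and BSA. Each sample was run as a titration.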
A number is an active result; . = inactive; ? = inconclusive; / = no result shown; [ ] = dose if it differs, or a comment. Unless noted, calls follow the shape of the dose curve; as a rule, active = well fitted curve in the direction sought with a large enough effect; inconclusive = small, poorly fitted or top-dose-only effect, or another doubt; inactive = no such curve, though single readings can be large; an effect the other way counts as inactive or inconclusive.

SMILES	Tau fil binding	HEK293 cAMP ctrl	Bst PK mod	TSHR ag	15-hLO inh	FLuc inh
CCCn1c(-c2cccs2)nc2ccccc21	.	?	.	?	.	.
CCCCCc1c(C)nc(NCc2ccccc2)[nH]c1=O	32µM	.	.	.	.	.
Cc1cc(C)cc(O)c1	.	.	/	.	.	/
CC(=O)Nc1ccc2oc(-c3ccccc3Br)nc2c1	.	.	?	.	.	10µM
CSc1nnc2c3cc(F)ccc3n(Cc3ccccc3)c2n1	.	.	.	.	.	.
C=C[C@@]1(C)CC(=O)[C@@]2(O)[C@@]3(C)[C@H](O)CCC(C)(C)[C@@H]3[C@H](O)[C@H](OC(C)=O)[C@]2(C)O1	.	0.501µM	/	?	.	.
Cc1cc(C)n(-c2ccc(C(=O)OCC(=O)c3ccc(Br)s3)cc2)n1	13µM	.	.	.	.	.
CCC[C@@H]1C[C@@]1(CCC)[C@@H](NP(=O)(c1ccccc1)c1ccccc1)c1ccc(C(=O)OC)cc1	.	12.6µM	/	?	.	/
Cc1cc(NC(=O)Nc2ccc(N(C)C)cc2)c2cc(F)cc(F)c2n1	31.6µM	.	/	.	.	.
O=S(=O)(NCCO)c1cccc2cccnc12	.	.	/	.	.	.
Nc1c(-c2ccc(Cl)cc2)nnn1-c1ccccc1	.	.	/	.	.	10µM
Cc1noc(C)c1CSc1nnc(-c2ccccc2)n1Cc1ccco1	.	15.8µM	.	?	.	.
CCOC(=O)c1sc(-c2ccc(OC)cc2)cc1N	.	.	.	.	.	13µM
Cc1cc(C)n(-c2ccc(C(=O)Nc3ccccn3)cc2)n1	.	.	.	.	.	13µM
O=C(OCc1nnc(-c2ccccc2)o1)c1ccc2c(c1)OCCO2	.	13µM	.	?	.	.
COc1ccccc1-c1nccc(Nc2ccc(F)cc2)n1	16µM	?	/	?	.	.[2.29 µM]
COc1ccc2c(c1)-c1nc(NC(=O)c3cccs3)sc1CC2	/	.	/	.	13µM	/
O=[N+]([O-])c1ccc(NCCO)c(OCCO)c1	.	?	/	?	.	/
CN(C)C(=O)c1ccc(-c2ccc3ncnc(NCc4ccccc4)c3c2)cc1	.	.	/	.	.	.[2.29 µM]
C/C(=C\CNc1ncnc2c1ncn2[C@@H]1O[C@@H](CO)[C@@H](O)[C@H]1O)CO	.	.	/	.	/	.[11.4 µM]
CC1=C(CC[C@H](C)CO)O[C@@H]2C[C@@H]3[C@H]4CC[C@H]5C[C@@H](O)CC[C@]5(C)[C@@H]4CC(=O)[C@@]3(C)[C@@H]12	.[11.4 µM]	.[11.4 µM]	/	.[11.4 µM]	.[11.4 µM]	.[11.4 µM]
CS(=O)(=O)Nc1cccc(-c2nc(NC3CC3)c3ccccc3n2)c1	.	.	/	.	.	.[2.29 µM]
CC(C)(C)NC(=O)Nc1ccc2nccnc2c1	.	.	/	.	.	15.8µM
CCOC(=O)c1ccc(COC(=O)c2nonc2N)cc1	.	.	.	.[11.4 µM]	.	.
COC(=O)c1ccc(CSc2nc(-c3ccccc3)cs2)o1	.	39.8µM	/	?	.	?
SMILES	Tau fil binding	HEK293 cAMP ctrl	Bst PK mod	TSHR ag	15-hLO inh	FLuc inh
O=C(OCC(=O)N1CCN(c2ccccc2)CC1)c1ccco1	.	.	.	.	.	.
c1ccc(Nc2nc3ccccc3[nH]2)nc1	.	.	.	.	.	20µM
CCCCc1ccc(-c2ccc(C)cc2O)nc1	.	.	9.8	.	.	10µM
CCC(Sc1nc2ccccc2s1)C(=O)Nc1nnc(C)s1 (stereo not drawn)	.	20µM	/	?	.	.
C=C[C@@]1(C)CC(=O)[C@@]2(O)[C@@]3(C)[C@@H](O)CCC(C)(C)[C@@H]3[C@H](OC(=O)CCN(C)C)[C@H](OC(C)=O)[C@@]2(C)O1	.	0.126µM	/	?	.	.
N#CC1=C2SCN(c3ccc(F)cc3)CN2C(=O)CC1c1cccc(F)c1 (stereo not drawn)	.	.	/	.	?	.
Cn1c(-c2ccc(F)cc2)cnc1SCC(=O)N1CCCCC1	.	.	/	.	.	15.8µM
